According to PubChem BioAssay (NCATS):
Records with an inconclusive call do not appear. A number with no mark means an inactive call. Active and inactive are the calls of the source. The call rests on the fitted dose curve.

target: Peroxisome proliferator-activated receptor delta (Homo sapiens) (UniProt Q03181); test: qHTS assay for small molecule agonists of peroxisome proliferator-activated receptor delta signaling (AID 588534); settings: HEK293T PPARdelta-UAS-bla, beta-lactamase ratio, 18 h; series mostly up to 76.7 µM; activation: at the top concentration;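 further: 0% = DMSO basal wells and 100% = positive control agonist at 10 µM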
Text: NIH Chemical Genomics Center [NCGC] U.S. Environmental Protection Agency [EPA] National Institutes of Environmental Health Sciences [NIEHS] National Toxicology Program [NTP] NCGC Assay Overview The Peroxisome proliferator-activated receptors (PPARs) are lipid-activated transcription factors of the nuclear receptor superfamily with three distinct subtypes namely PPAR alpha, PPAR delta (also called PPAR beta) and PPAR gamma. All these subtypes heterodimerizes with Retinoid X receptor (RXR) and have different physiological functions. […] This role of PPAR delta implicates the potential use of its ligands in the treatment of metabolic disorders.
Compounds were screened in a titration series in 1536-well format. […] Concentration-response titration points for each compound were fitted to the Hill equation yielding concentrations of half-maximal stimulation (EC50) and maximal response (efficacy) values. qHTS protocol for PPAR-delta beta-lactamase assay in agonist mode [Step] [Parameter] [Value] [Description] 1. Reagent; 6 uL; 4000 cells/well 2. Incubation; 37 C for 5 hrs 3. Compounds; 23 nL; 0.59 nM to 92 uM 4. […] Incubation; 37 C for 18 hrs 6. Detection reagent; 1 uL of CCF4-dye 7. Incubation; RT for 2 hrs 8. Detection; Fluorescence; Envision plate reader

Peroxisome proliferator-activated receptor delta (Homo sapiens), sequence (Q03181 whole entry, looked up): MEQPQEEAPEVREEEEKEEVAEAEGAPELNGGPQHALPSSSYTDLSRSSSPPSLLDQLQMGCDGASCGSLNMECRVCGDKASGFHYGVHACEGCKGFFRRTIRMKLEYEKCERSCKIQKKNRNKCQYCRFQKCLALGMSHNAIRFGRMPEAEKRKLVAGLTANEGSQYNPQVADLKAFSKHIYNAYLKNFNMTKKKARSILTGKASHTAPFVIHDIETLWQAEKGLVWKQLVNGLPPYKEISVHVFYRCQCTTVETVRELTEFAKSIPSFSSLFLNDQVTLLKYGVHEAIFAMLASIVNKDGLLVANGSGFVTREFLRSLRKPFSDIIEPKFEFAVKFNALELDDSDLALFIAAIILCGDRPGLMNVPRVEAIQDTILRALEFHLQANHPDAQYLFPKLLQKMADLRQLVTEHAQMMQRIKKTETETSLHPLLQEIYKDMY

Row | SMILES | activation | outcome
1 | COC1=CC(=O)O[C@@H](/C=C/c2ccc3c(c2)OCO3)C1 | -3.67% | 
2 | C1CCC2CCCCC2C1 (stereo not given) | 3.73% | 
3 | O=NN(c1ccccc1)c1ccccc1 |  | inactive
4 | C[N+](C)(C)Cc1ccccc1 |  | inactive
5 | OCC1CO1 (stereo not given) |  | inactive
6 | O=C(Cl)C(Cl)(Cl)Cl | 11.1% | 
7 | CCCCOCCOP(=O)(OCCOCCCC)OCCOCCCC |  | inactive
8 | CCOP(=S)(OCC)SCSC(C)(C)C |  | inactive
9 | CC1=CCC(C(C)(C)O)CC1 (stereo not given) | 0.79% | 
10 | CCCCSP(=O)(SCCCC)SCCCC | 6.21% | 
11 | ClC(Cl)(Cl)c1ccccc1 |  | inactive
12 | COc1ccc(/C=C/c2cc(OC)cc(=O)o2)cc1 | -11.8% | 
13 | CC(C)Nc1nc(Cl)nc(NC(C)C)n1 | -4.16% | 
14 | CNC(=O)Oc1ccccc1OC(C)C | -0.423% | 
15 | O=CCCCC=O | -8.55% | 
16 | Clc1ccc2ccccc2c1 | 8.88% | 
17 | Cc1ccccc1N |  | inactive
18 | BrCCBr |  | inactive
19 | CNC(=O)Oc1cccc2c1OC(C)(C)O2 | 5.5% | 
20 | CN(C)Cc1ccccc1 | 8.67% | 

Row | SMILES | activation | outcome
21 | CCNc1nc(Cl)nc(NC(C)C)n1 |  | inactive
22 | CCc1cccc(CC)c1N(COC)C(=O)CCl |  | inactive
23 | Clc1cc(Cl)c(-c2cc(Cl)c(Cl)cc2Cl)cc1Cl |  | inactive
24 | ClC1=C(Cl)C2(Cl)C3C4C=CC(C4)C3C1(Cl)C2(Cl)Cl (stereo not given) | -5.91% | 
25 | CC(C)(OO)c1ccccc1 |  | inactive
26 | c1ccc2scnc2c1 | 6.18% | 
27 | CC(Cl)Cl | -0.18% | 
28 | CCOc1ccc(N)cc1 | 11.9% | 
29 | Nc1c(Cl)c(Cl)nc(C(=O)O)c1Cl | -14% | 
30 | COc1nc(NC(C)C)nc(NC(C)C)n1 | -1.02% | 
31 | C=CC(C)=O | 4.85% | 
32 | ClC(Cl)=C(Cl)C(Cl)=C(Cl)Cl |  | inactive
33 | O=C=NC1CCCCC1 |  | inactive
34 | S=C=Nc1cccc2ccccc12 | 1.47% | 
35 | Clc1nc(Cl)nc(Cl)n1 |  | inactive
36 | Cc1cccc(O)c1 |  | inactive
37 | ClC1=C(Cl)C2(Cl)C3C4CC(C5OC45)C3C1(Cl)C2(Cl)Cl (stereo not given) | 8.89% | 
38 | O=C(O)[C@H](O)[C@@H](O)[C@H](O)[C@H](O)CO | 6.93% | 
39 | CC1=CCC2CC1C2(C)C (stereo not given) | 4.87% | 
40 | Cc1ccc([N+](=O)[O-])cc1C |  | inactive
